Experimental data reported in PubChem BioAssay (NCI).
About 83,000 compounds went through this panel and 20% of them were active in at least one assay; those are over-represented in the sample as a whole.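 Negative percent growth values reflect cell death: -40 means 40% of the cells present at the start died, and -100 means all died.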 Unmarked numbers belong to inactive results. Active and inactive are the calls of the source. Rule for the calls: active = growth percent below 10; inactive = the rest.

Assays:
Test in all cases: NCI-60 one-dose screen, 48 h (100 = growth as untreated, 0 = no growth, -100 = all killed)
Conditions in all cases: 10 µM unless noted
NCI-H23 lung = tested on: NCI-H23 lung
NCI-H226 lung = tested on: NCI-H226 lung
NCI-H322M lung = tested on: NCI-H322M lung
NCI-H460 lung = tested on: NCI-H460 lung
HOP-92 NSCLC = tested on: HOP-92 NSCLC
NCI-H522 lung = tested on: NCI-H522 lung
A549/ATCC NSCLC = tested on: A549/ATCC NSCLC
786-0 renal = tested on: 786-0 renal
COLO 205 colon = tested on: COLO 205 colon
DU-145 prostate = tested on: DU-145 prostate
K-562 leukemia = tested on: K-562 leukemia
MALME-3M melanoma = tested on: MALME-3M melanoma
MDA-MB-231 breast = tested on: MDA-MB-231 breast
RXF 393 renal = tested on: RXF 393 renal
SF-268 CNS = tested on: SF-268 CNS
SF-295 CNS = tested on: SF-295 CNS
SF-539 CNS = tested on: SF-539 CNS
UACC-257 melanoma = tested on: UACC-257 melanoma
M14 melanoma = tested on: M14 melanoma

Structure (SMILES) | growth (NCI-H23 lung) | growth (NCI-H226 lung) | growth (NCI-H322M lung) | growth (NCI-H460 lung) | growth (HOP-92 NSCLC) | growth (NCI-H522 lung) | growth (A549/ATCC NSCLC) | growth (786-0 renal) | growth (COLO 205 colon) | growth (DU-145 prostate) | growth (K-562 leukemia) | growth (MALME-3M melanoma) | growth (MDA-MB-231 breast) | growth (RXF 393 renal) | growth (SF-268 CNS) | growth (SF-295 CNS) | growth (SF-539 CNS) | growth (UACC-257 melanoma) | growth (M14 melanoma)
CCCCC1COc2cccc3c2N1C=C/C3=C\C(=O)n1ccc2ccccc21 (stereo not given) | 76.5% | 84% | 96.4% | 88.2% | 63.3% | 56% | 78.7% | 90.1% | 91% | 99.1% | 19.2% | 69.3% | 85.1% | 87% | 94.5% | 80.7% | 97.2% | 85.6% | 56%
c1cc2ccc1CNCCN1CCNCc3ccc(cc3)Oc3ccc(cc3)CNCCN(CCNCc3ccc(cc3)O2)CCNCc2ccc(cc2)Oc2ccc(cc2)CNCC1 | -79.3% (active) | -56.6% (active) | -28.5% (active) | -66.3% (active) | -92.2% (active) | -84.3% (active) | -79.1% (active) | 66.2% | -86.8% (active) | -88.6% (active) | -23.7% (active) | -5.04% (active) | -87% (active) | -30.8% (active) | -88% (active) | 6.02% (active) | -89.2% (active) | 37.5% | 94.8%
COC(=O)[C@]1(C)CC[C@]2(C)CC[C@]3(C)C(=CC(=O)[C@@H]4[C@@]5(C)CCC(=O)NC(C)(C)[C@@H]5CC[C@]43C)[C@@H]2C1 | -77.5% [100 µM] (active) | -58.3% [100 µM] (active) | 29.1% [100 µM] | -17.2% [100 µM] (active) | -85.6% [100 µM] (active) | -73.4% [100 µM] (active) | 9.53% [100 µM] (active) | -70.9% [100 µM] (active) | -51.2% [100 µM] (active) | -24.1% [100 µM] (active) | 4.37% [100 µM] (active) | -76.4% [100 µM] (active) | -80.2% [100 µM] (active) | -85.5% [100 µM] (active) | -55.3% [100 µM] (active) | -70.6% [100 µM] (active) | -85% [100 µM] (active) | -30.3% [100 µM] (active) | -39.1% [100 µM] (active)
COc1ncc(-c2ccc3nccc(C#CCCCCC(=O)O)c3c2)cc1NS(=O)(=O)c1ccc(F)cc1F | 44% | 46.4% | 18.3% | 12.3% | -21.7% (active) | 43.4% | 14.8% | 3.82% (active) | 28.6% | 40.9% | 78.6% | -21.4% (active) | 41.9% | -20% (active) | 36.5% | 6.94% (active) | -9.14% (active) | -2.67% (active) | 13.9%
COc1cc(/C=C/C(=O)/C=C/c2ccc(-n3ccnc3C)cc2)ccc1O | 64% | 89.1% | 100% | 81.2% | 95.1% | 81.4% | 62.1% | 97.2% | 60.1% | 54% | 13.2% | 101% | 97.1% | 47.8% | 49.9% | 84.3% | -0.75% (active) | 89.3% | 111%
